Assay results reported in PubChem BioAssay.
Several values for one entry are separate records, joined by “and”; a condition that tells them apart may be missing. Equal entries are not always repeated. Activity calls are given as the source filed them. Unless noted, the rule behind the calls is not given here.

System: not listed separately
Experiment: compounds altering viability of human ES cells (AID 493140);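 note: cells exposed to compounds for four days before counting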
Settings: human embryonic stem cell survival screen; stronger effect = higher value
With `CC1=C(/C=C/C(C)=C/C=C/C(C)=C\C(=O)O)C(C)(C)CCC1` the survival was 10.8 (inactive) and 52.6 (inactive).
For `CN(C)c1nc(N(C)C)nc(N(C)C)n1`, the survival was 2.92 (inactive).
In the case of `CNCCC(Oc1ccc(C(F)(F)F)cc1)c1ccccc1` (stereo unspecified), the survival was 3.58 (inactive).
With `CC(C)NCC(O)COc1ccc(CC(N)=O)cc1` (stereo unspecified) the survival was 4.33 (inactive).
For `C[N+]1(C)CCCC(OC(=O)C(O)(c2ccccc2)c2ccccc2)C1` (stereo unspecified), the survival was 8 (inactive).
In the case of `CC(C)NCC(O)COc1cccc2ccccc12` (stereo unspecified), the survival was 5.92 (inactive) and 9.92 (inactive) and 3.58 (inactive).
For `CC(C(=O)O)c1ccc(-c2ccccc2)c(F)c1` (stereo unspecified), the survival was 4.67 (inactive).

System: not listed separately
Experiment: P. berghei load reduction in hepatocytes – cell-based, HepG2, luciferase luminescence, HepG2 viability, primary screen (AID 624349; in the data active = parasite load remaining mostly below about 12%, no sharp cut-off; inactive = mostly above about 10%;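 note: 100% = mean of DMSO negative control wells on the same plate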)
Settings: P. berghei liver stage in HepG2, luciferase luminescence, concentration not given here; parasite load remaining: stronger effect = lower value; viability: measured here: HepG2 viability without parasites
For `COc1ccc(C[C@H](N)C(=O)N[C@H]2[C@@H](O)[C@H](n3cnc4c(N(C)C)ncnc43)O[C@@H]2CO)cc1`, the viability was 17.9% and 1% and the parasite load remaining was -0.025% (inactive) and -0.34% (inactive).
In the case of `COc1ccc(/C=C/C(=O)Nc2ccccc2C(=O)O)cc1OC`, the parasite load remaining was 13.7% (inactive) and 10.8% (inactive) and 12.8% (inactive) and the viability was 99.2% and 76.6% and 140%.
With `Cc1cccc(C)c1NC(=O)C1CCCCN1C` (stereo unspecified) the viability was 85.7% and 198% and 72.6% and the parasite load remaining was 174% (inactive) and 77.7% (inactive) and 69.1% (inactive).
With `Cc1occc(=O)c1O` the parasite load remaining was 65.4% (inactive) and the viability was 68.2%.
With `CCCCC(=O)N(Cc1ccc(-c2ccccc2-c2nn[nH]n2)cc1)[C@H](C(=O)O)C(C)C` the parasite load remaining was 147% (inactive) and 47.5% (inactive) and 92.3% (inactive) and the viability was 89.7% and 98.7% and 73.8%.
In the case of `O=[N+]([O-])c1cccc2cn[nH]c12`, the parasite load remaining was 55.2% (inactive) and the viability was 68.7%.
For `COc1ccc(-c2cc(=O)c3c(OC)c(OC)c(OC)c(OC)c3o2)cc1OC`, the viability was 66.9% and the parasite load remaining was 46.2% (inactive).

System: Hepatitis C virus NS3 helicase
Experiment: blockers of NS3h binding to ssDNA – biochemical, fluorescence polarization, LOPAC1280 library, primary screen (AID 687035; in the data active = inhibition above about 37%)
Settings: Purified HCV NS3 helicase, Cy5-dT15 ssDNA binding fluorescence polarization; stronger effect = higher value; concentration not given here
For `COc1ccc(/C=C/C(=O)Nc2ccccc2C(=O)O)cc1OC`, the inhibition was 1% (inactive).
With `CC1=C(/C=C/C(C)=C/C=C/C(C)=C\C(=O)O)C(C)(C)CCC1` the inhibition was 1% (inactive).
In the case of `O=c1ccc2ccc(O)c(O)c2o1`, the inhibition was 0% (inactive).
In the case of `CN(C)c1nc(N(C)C)nc(N(C)C)n1`, the inhibition was 0% (inactive).
For `CNCCC(Oc1ccc(C(F)(F)F)cc1)c1ccccc1` (stereo unspecified), the inhibition was -3% (inactive).
With `CC(C)NCC(O)COc1ccc(CC(N)=O)cc1` (stereo unspecified) the inhibition was -1% (inactive).
For `CC(C)NCC(O)COc1cccc2ccccc12` (stereo unspecified), the inhibition was -4% (inactive).
For `O=[N+]([O-])c1cccc2cn[nH]c12`, the inhibition was -1% (inactive).

System: not listed separately
Experiment: compounds altering Cy5-DNA-NS3h complex signal – biochemical, LOPAC1280, artefact control for HCV NS3 helicase inhibitor project (AID 687037)
Settings: Cy5-DNA-NS3h complex fluorescence interference counterscreen
For `COc1ccc(/C=C/C(=O)Nc2ccccc2C(=O)O)cc1OC`, the fluorescence ratio (interference) was 1 (inactive).
In the case of `CC1=C(/C=C/C(C)=C/C=C/C(C)=C\C(=O)O)C(C)(C)CCC1`, the fluorescence ratio (interference) was 0.9 (inactive).
With `O=c1ccc2ccc(O)c(O)c2o1` the fluorescence ratio (interference) was 1.1 (inactive).
In the case of `CN(C)c1nc(N(C)C)nc(N(C)C)n1`, the fluorescence ratio (interference) was 0.9 (inactive).
With `CNCCC(Oc1ccc(C(F)(F)F)cc1)c1ccccc1` (stereo unspecified) the fluorescence ratio (interference) was 1 (inactive).
For `CC(C)NCC(O)COc1ccc(CC(N)=O)cc1` (stereo unspecified), the fluorescence ratio (interference) was 0.9 (inactive).
In the case of `CC(C)NCC(O)COc1cccc2ccccc12` (stereo unspecified), the fluorescence ratio (interference) was 1 (inactive).
With `O=[N+]([O-])c1cccc2cn[nH]c12` the fluorescence ratio (interference) was 1 (inactive).

System: not listed separately
Experiment: signal quenchers or enhancers, Cy5 substrate/SSB – biochemical, NIH Clinical Collection, E. coli SSB, artefact control for HCV NS3 helicase inhibitor project (AID 743268)
Settings: Cy5-oligo bound E. coli SSB, fluorescence interference
In the case of `COC(=O)[C@H](c1ccccc1Cl)N1CCc2sccc2C1`, the fluorescence ratio was 1 (inactive).
For `COc1ccc(/C=C/C(=O)Nc2ccccc2C(=O)O)cc1OC`, the fluorescence ratio was 1.05 (inactive).
For `CC1=C(/C=C/C(C)=C/C=C/C(C)=C\C(=O)O)C(C)(C)CCC1`, the fluorescence ratio was 1.01 (inactive).
With `Cc1cccc(C)c1NC(=O)C1CCCCN1C` (stereo unspecified) the fluorescence ratio was 0.96 (inactive).
In the case of `CN(C)c1nc(N(C)C)nc(N(C)C)n1`, the fluorescence ratio was 1.08 (inactive).
In the case of `CC[C@H]1OC(=O)[C@H](C)[C@@H](O[C@H]2C[C@@](C)(OC)[C@@H](O)[C@H](C)O2)[C@H](C)[C@@H](O[C@@H]2O[C@H](C)C[C@H](N(C)C)[C@H]2O)[C@](C)(OC)C[C@@H](C)C(=O)[C@H](C)[C@@H](O)[C@]1(C)O`, the fluorescence ratio was 1.06 (inactive).
With `CNCCC(Oc1ccc(C(F)(F)F)cc1)c1ccccc1` (stereo unspecified) the fluorescence ratio was 1.04 (inactive).
In the case of `CS(=O)(=O)c1ccc(C2=C(c3ccccc3)C(=O)OC2)cc1`, the fluorescence ratio was 1.03 (inactive).
With `Cc1occc(=O)c1O` the fluorescence ratio was 1 (inactive).
For `Nc1ncnc2c1ncn2[C@@H]1O[C@H](CO)[C@@H](O)[C@@H]1O`, the fluorescence ratio was 1 (inactive).
In the case of `CC(C)NCC(O)COc1ccc(CC(N)=O)cc1` (stereo unspecified), the fluorescence ratio was 1.03 (inactive).
With `C[N+]1(C)CCCC(OC(=O)C(O)(c2ccccc2)c2ccccc2)C1` (stereo unspecified) the fluorescence ratio was 1.02 (inactive).
For `CC(C)NCC(O)COc1cccc2ccccc12` (stereo unspecified), the fluorescence ratio was 1.01 (inactive).
For `CCc1ccc(CCOc2ccc(CC3SC(=O)NC3=O)cc2)nc1` (stereo unspecified), the fluorescence ratio was 1.03 (inactive).
With `CCCCC(=O)N(Cc1ccc(-c2ccccc2-c2nn[nH]n2)cc1)[C@H](C(=O)O)C(C)C` the fluorescence ratio was 1.07 (inactive).
With `C[C@H]1COc2c(N3CCN(C)CC3)c(F)cc3c(=O)c(C(=O)O)cn1c23` the fluorescence ratio was 1.03 (inactive).
In the case of `O=[N+]([O-])c1cccc2cn[nH]c12`, the fluorescence ratio was 0.99 (inactive).
In the case of `COc1ccc(-c2cc(=O)c3c(OC)c(OC)c(OC)c(OC)c3o2)cc1OC`, the fluorescence ratio was 1.01 (inactive).
In the case of `CC(C(=O)O)c1ccc(-c2ccccc2)c(F)c1` (stereo unspecified), the fluorescence ratio was 0.95 (inactive) and 0.99 (inactive).
